# Compounds without any hit were thinned out: in the full panel of roughly 79,000, 15% have a hit. Values without a mark were called inactive. Activity calls are given as the source filed them. Rule as the data show it: active = growth inhibition above about 70%; inactive = the rest.
# Assay: NCI Yeast Anticancer Drug Screen. Data for the cln2 rad14 strain (AID 165);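 also: 0% = growth equal to vehicle treated cultures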
# Settings: S. cerevisiae cln2 rad14 strain, at 50.0 µM (retest, dose inferred, filed as 5.0), active compounds read high
# Summary of the method: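 Growth inhibition, relative to vehicle-treated controls, is the read-out. The test organism is a yeast strain with defined genetic alterations, cln2 rad14.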
row,Compound,growth inhibition
1,O=C(O)/C=C/C(=O)Nc1cccc2ccccc12,100% (active)
2,CCCCCN=C(C)C(C)=NCCCCC,63%
3,Oc1ccc(N=Nc2ccccc2)c(O)c1.Oc1ccc(N=Nc2ccccc2)c(O)c1.[Cu],92% (active)
4,NNc1c(Cl)cc(Cl)cc1Cl,43%
5,C=C1C[C@H](O)[C@H]2C(C[Se]c3ccccc3)C(=O)O[C@@H]2[C@H]2[C@H](C)C(O)C[C@@H]12 (stereo partly drawn),8%
6,O=C(CBr)Oc1ccc(-c2cccc(Br)c2)cc1,99% (active)
7,CCCCC1=NCCc2c1cc1c([nH]c3ccccc31)c2C,26%
8,CCOC(=O)NC(=S)Nc1ccsc1,-13%
9,CCCCCCCCCCCCCCCCNC(C)c1ccccc1 (stereo not drawn),-4%
10,Cc1ccc(C2(O)CC(c3ccc([N+](=O)[O-])o3)=NN2C(=O)COc2ccc(Cl)cc2)cc1 (stereo not drawn),11%
11,CCOC(=O)/C(C#N)=C/c1ccccc1Br,17%
12,CCCCCCCCCCCCCCCCNCCCCCCCC(=O)O,26%
13,CC[N+]1(C)CCC(O)(c2ccc(Cl)c(Cl)c2)C(C(=O)c2ccc(Cl)c(Cl)c2)C1 (stereo not drawn),99% (active)
14,CC(=O)Nc1nnc(-c2coc3ccccc3c2=O)s1,1%
15,CCC(C)(C)NCCCCCNc1cc(OC)cc2cccnc12,9%
16,CSC(=Nc1ccccc1)/N=C(\SCc1ccccc1)N(C)C,99% (active)
17,N=Cc1cc([N+](=O)[O-])ccc1O,95% (active)
18,CCCCCCCC(=O)/C=C/c1ccc(C)cc1,-86%

# Reference: PubChem BioAssay (NCI)
